Results filed as inconclusive are left out. Where a call stands in place of a potency, no number is given. Calls of active or inactive are those of the source. Unless noted, the call rests on the fitted dose curve; in most records, active means well fitted curve in the direction sought with a large enough effect; inconclusive means small, poorly fitted or top-dose-only effect, or another doubt; inactive means no such curve, though single readings can be large; an effect the other way counts as inactive or inconclusive.
Columns and labels:
[1] = Cytotoxicity counterscreen for NFkB agonists and antagonists (AID 624476); conditions: NFkB reporter cell line viability counterscreen; series mostly up to 46.1 µM; further: potency means the concentration at half of the fitted maximal effect
[2] = qHTS Assay for Identification of Small Molecule Agonists for NFkB Signaling Pathway. (AID 624478); conditions: NFkB pathway reporter cell assay, agonist mode, cells co-stimulated with 10 pM TNF alpha; series mostly up to 46.1 µM
Summary of the method: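 NFkB-bla ME-180 cells (beta-lactamase reporter under NFkB response element) were plated overnight, treated with compound plus TNF alpha at 10 pM final (its EC50) for 5 hrs at 37 C, then loaded with LiveBLAzer substrate for 2 hrs.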

[3] = qHTS Assay for Identification of Small Molecule Antagonists for NFkB Signaling Pathway. (AID 624479; calls by dose curve; further: potency means the concentration at half of the fitted maximal effect); conditions: NFkB pathway reporter cell assay, antagonist mode; series mostly up to 38.3 µM
[4] = Cell Proliferation Assay against the HBL1 Cell Line (AID 651646); conditions: HBL1 DLBCL cells; at 46.1 µM (top of the series) unless noted;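 further: cells exposed to compound for 48 h before reading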
Summary of the method: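 500 log-phase HBL1 cells per well in phenol red-free RPMI with 5% FBS were treated with compounds for 48 h at 37 °C, 5% CO2. Viability was read by CellTiter-Glo luminescence, normalized to DMSO (100%) and 9.2 uM bortezomib final (0%).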

[5] = Cell Proliferation Assay against the TMD8 Cell Line (Caspase readout at 16 hrs) (AID 651712); conditions: TMD8 lymphoma cells, caspase activation luminescence; series mostly up to 46.1 µM; further: potency means the concentration at half of the fitted maximal effect
Summary of the method: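 TMD8 cells (500/well) in phenol-red-free RPMI with glutamine, 5% FBS, were exposed to compounds for 16 h at 37 °C. Caspase 3/7 activation was read by Caspase-Glo luminescence; percent activity normalised to DMSO (0%) and 9.2 uM bortezomib final (100%).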

[6] = Cell Proliferation Assay against the TMD8 Cell Line (Caspase readout at 8 hrs) (AID 651713); conditions: TMD8 lymphoma cells, caspase activation luminescence; series mostly up to 46.1 µM
Summary of the method: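 TMD8 cells (500/well) in phenol red-free RPMI with 5% FBS were treated with compounds for 8 h at 37C, 5% CO2. Caspase-Glo 3/7 luminescence was read after 15 min at room temperature and normalised to DMSO (0%) and 9.2 uM bortezomib (100%).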

[7] = Cell Proliferation Assay against the TMD8 Cell Line (AID 651645); conditions: TMD8 DLBCL cell line proliferation/viability; at 46.1 µM (top of the series) unless noted;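 further: cells exposed to compound for 48 h before reading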
Summary of the method: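 TMD8 ABC DLBCL cells, 500 per well in phenol red-free RPMI with 5% FBS, were treated with compound by pin transfer and incubated 48 hours at 37C, 5% CO2. Viability was read by CellTiter-Glo luminescence, normalised to DMSO (100%) and 9.2 uM bortezomib (0%).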

SMILES | Potency [1] | outcome [2] | Potency [3] | viability, percent of control [4] [%] | Potency [5] | Potency [6] | viability (% of control) [7] [%]
O=C(O)[C@@H](c1ccc(OCc2ccc3ccccc3n2)cc1)C1CCCC1 | inactive | inactive | inactive | 92.8 | inactive | inactive | –
CCCn1c(=O)c2[nH]c(C34CC5CC3C[C@@H](C5)C4)nc2n(CCC)c1=O | inactive | inactive | – | 60.2 | 18.7 µM (active) | inactive | 30.5
CS(=O)(=O)Oc1ccc2c(NC(N)=O)c(C(=O)c3ccc(Cl)cc3Cl)oc2c1 | inactive | inactive | – | 78.9 | inactive | inactive | 84.9
CCn1c(-c2nonc2N)nc2cnc(Oc3cccc(NC(=O)c4ccc(OCCN5CCOCC5)cc4)c3)cc21 | inactive | inactive | 4.73 µM (active) | 36.3 | – | inactive | –
COc1ccc(-c2ccc3c(N4CCOC[C@H]4C)nc(N4CCOC[C@H]4C)nc3n2)cc1CO | inactive | inactive | inactive | 57.8 | – | inactive | –
S=C(NCc1ccc2c(c1)OCO2)N1CCN(c2ncnc3c2oc2ccccc23)CC1 | inactive | inactive | – | 40.5 | inactive | – | 26.5
NC(=O)c1ccc(-c2nc(-c3ccc4c(c3)OCCO4)c(-c3ccccn3)[nH]2)cc1 | inactive | inactive | – | 105 | inactive | inactive | 83.2
C[C@]1(c2nc3c(C(N)=O)cccc3[nH]2)CCCN1 | inactive | inactive | – | 89.5 | inactive | inactive | 57.1
Oc1cccc(-c2nc(N3CCOCC3)c3oc4ncccc4c3n2)c1 | 0.0833 µM (active) | inactive | – | 42.6 | – | – | 16.2
NC(=O)c1ccc(I)c([N+](=O)[O-])c1 | inactive | inactive | inactive | 76.7 | inactive | inactive | –
